POLI inh = DNA polymerase iota (human) inhibition. Potency, µM (titrated, usually from 115 µM), usual class: inhibitors. Pol iota fluorescent replication assay, 10 min. AID 588590. hit rate 1% among 390,000
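Fluorescent replication assay read twice, at 0 min and 10 min after adding 50 nM (final) substrate. Enzyme (10 nM) and compounds were first incubated 15 min at room temperature; enzyme-free buffer wells were negative controls.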
WRN helicase inh = blocks human WRN helicase | WRN helicase unwinding, fluorescent forked duplex, kinetic | Potency, µM (titrated, usually from 114 µM), most hits filed as inhibitors | hit rate 0.46% among 360,000; further: nearly all actives have a fitted effect of over 55% in size
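WRN at 20 nM final was preincubated with compound for 15 min at room temperature; reaction started with 100 nM forked duplex oligonucleotide carrying fluorophore and quencher plus 2 mM ATP (final). Unwinding followed kinetically by red fluorescence (ex 525/em 598 nm).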
Pol kappa inh = DNA polymerase kappa (human) inhibition; Q9UBT6; purified Pol kappa, fluorescent DNA synthesis assay, 10 min; Potency, µM (doses to about 107 µM), most hits filed as inhibitors; hit rate 0.53% among 400,000; AID 588579
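First, compounds were pin-transferred onto 10 nM Pol kappa. After 15 min at room temperature, substrate was added to 50 nM final. Fluorescence was then measured kinetically at 0 and 10 min.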
Pol beta inh = blocks human DNA polymerase beta activity; Pol beta primer extension/strand displacement, fluorescence kinetic; Potency, µM (titrated, usually from 114 µM), hits mostly inhibitors; AID 485314; hit rate 1.3% among 340,000; P06746
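10 nM enzyme + cpd, 15 min RT; start with substrate 50 nM final; read 0 min and after 10 min RT. Corrected, normalized data; 4-parameter Hill curve fit.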
Pol eta inh = inhibitors of human DNA polymerase eta | Q9Y253 | recombinant Pol eta, fluorescent DNA replication assay | Potency, µM (series often up to 114 µM), usual class: inhibitors | hit rate 1.2% among 390,000
Target sequence (Q9Y253 whole entry, looked up): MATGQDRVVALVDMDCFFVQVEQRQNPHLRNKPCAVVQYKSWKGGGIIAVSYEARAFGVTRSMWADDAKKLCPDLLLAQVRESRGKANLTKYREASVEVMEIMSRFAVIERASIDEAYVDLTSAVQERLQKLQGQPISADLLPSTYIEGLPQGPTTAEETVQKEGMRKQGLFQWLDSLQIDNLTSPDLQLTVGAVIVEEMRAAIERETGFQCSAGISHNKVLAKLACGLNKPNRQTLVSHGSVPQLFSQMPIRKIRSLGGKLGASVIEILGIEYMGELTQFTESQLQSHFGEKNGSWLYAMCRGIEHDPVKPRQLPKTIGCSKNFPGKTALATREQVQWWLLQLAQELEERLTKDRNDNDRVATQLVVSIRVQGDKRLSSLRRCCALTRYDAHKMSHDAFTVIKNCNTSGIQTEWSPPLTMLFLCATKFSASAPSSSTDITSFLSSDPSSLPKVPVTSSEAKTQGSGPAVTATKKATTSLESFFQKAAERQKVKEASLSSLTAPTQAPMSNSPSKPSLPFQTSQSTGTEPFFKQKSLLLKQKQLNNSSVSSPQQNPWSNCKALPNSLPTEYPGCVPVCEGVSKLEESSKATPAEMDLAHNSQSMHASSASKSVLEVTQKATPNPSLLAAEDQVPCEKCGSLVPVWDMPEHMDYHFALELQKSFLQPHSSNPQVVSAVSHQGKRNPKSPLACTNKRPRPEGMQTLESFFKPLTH
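Pol eta at 10 nM preincubated with compounds 15 min at room temperature; reaction started with fluorescent substrate (50 nM final) and read kinetically at 0 and 10 min.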
PI5P4K alpha inh = PI5P4K alpha (human) kinase inhibition | PI5P4Kalpha enzyme, ADP-Glo luminescence, 60 min; active compounds read low | max response, % | hit rate 1.2% among 330,000 | AID 652105; active means max response of -50% or lower; inconclusive means between -30% and -50%; inactive means -30% or higher; further: value at the top dose of about 77 µM
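qHTS, 1536-well: enzyme/substrate mix, compound by pin tool, 5 microM ATP final; RT 60 min; ADP-Glo reagents 1 (45 min) then 2 (30 min); luminescence.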
Each line names hits and unclear results; the compound was inactive in the other large screens; ! = not confirmed by another sample. An excerpt weighted towards active compounds, which were near 2.8% of everything screened. Unless noted, the call rests on the fitted dose curve; in most records, active means well fitted curve in the direction sought with a large enough effect; inconclusive means small, poorly fitted or top-dose-only effect, or another doubt; inactive means no such curve, though single readings can be large; an effect the other way counts as inactive or inconclusive.

CN(CC(=O)NCCc1ccc(S(N)(=O)=O)cc1)c1ccccc1	none
O=C(CN1CCN(S(=O)(=O)c2ccc(F)cc2)CC1)Nc1ccc(F)cc1F	none
COc1ccccc1N1CCN(C(=O)C(C)CS(=O)(=O)c2ccc3c(c2)NC(=O)CS3)CC1 (stereo unspecified)	Pol beta inh 8.9µM
COc1cc(/C=C2/SC(=S)NC2=O)ccc1OS(=O)(=O)c1ccc(C)cc1	POLI inh inconclusive, WRN helicase inh inconclusive, Pol beta inh 35.5µM, Pol eta inh 28.2µM, PI5P4K alpha inh -84.6
Cc1nn2c(-c3cccc(NC(=O)CN4CCOCC4)c3)nnc2c2ccccc12	POLI inh 40µM, Pol eta inh inconclusive (no result: Pol beta inh, PI5P4K alpha inh)
CCn1cc(C(=O)Nc2ncccc2O)c(=O)c2cc(F)c(N3CCN(C(=O)c4ccco4)CC3)cc21	POLI inh 71µM
CCc1ccccc1OCC(=O)Nc1cc(S(=O)(=O)N(CC)CC)ccc1N1CCOCC1	none (no result: Pol beta inh)
CCn1c(=S)[nH]c2c(=O)n(C)c(=O)n(C)c21	POLI inh inconclusive, WRN helicase inh 50.1µM, PI5P4K alpha inh -69.4 (no result: Pol beta inh)
O=C(O)C1Nc2ccccc2C2C=CCC12 (stereo unspecified)	POLI inh 3.5µM, Pol kappa inh 6.3µM (no result: WRN helicase inh, Pol beta inh, Pol eta inh, PI5P4K alpha inh)
OCCCN=c1cc(-c2ccccc2)oc2ccc(Cl)cc12	POLI inh inconclusive, Pol beta inh 44.7µM
COc1ccc(NC(=O)/C(Cl)=C(/Cl)S(=O)Cc2ccc(Cl)cc2)cn1 (stereo unspecified)	POLI inh inconclusive, WRN helicase inh 22µM, Pol beta inh inconclusive, Pol eta inh inconclusive
COc1cc(/C=C2/SC(=Nc3ccc(O)cc3)NC2=O)cc(OC)c1O	POLI inh inconclusive, PI5P4K alpha inh -51
COc1ccccc1C(=O)NC(=S)NNC(=O)c1sc2ccccc2c1Cl	Pol eta inh inconclusive, PI5P4K alpha inh -52
N[C@H](C(=O)O)[C@H](O)C(=O)O	none (no result: WRN helicase inh, PI5P4K alpha inh)
COC(=O)C1=C(C)N(CCCC(=O)O)C(=O)NC1c1ccc(C(F)(F)F)cc1 (stereo unspecified)	PI5P4K alpha inh -81.4
COc1ccc(/C=C2\SC(=O)NC2=S)cc1OC	WRN helicase inh inconclusive, Pol kappa inh inconclusive, Pol eta inh inconclusive, PI5P4K alpha inh -70
Cc1cccc(N(Cc2cc(=O)[nH]c3ccccc23)C(=O)CCl)c1	POLI inh inconclusive, Pol beta inh inconclusive, Pol eta inh 44.7µM
O=[N+]([O-])c1ccc(NCCc2ccccc2)c(Br)c1	Pol beta inh 79.4µM
O=c1nc(SCc2c(F)cccc2Cl)nc(-c2ccc(Cl)cc2)[nH]1	Pol eta inh 89µM
Cc1ccc(NC(=O)NNC(=O)COc2ccc3ccccc3c2)cc1	POLI inh inconclusive, Pol beta inh 79µM
CC(C)CN1CCCC2(CCN(S(=O)(=O)c3ccccc3)CC2)C1	none (no result: POLI inh, WRN helicase inh, Pol beta inh, Pol eta inh, PI5P4K alpha inh)
COc1nccnc1NS(=O)(=O)c1ccc(N)cc1	none
COc1ccc(-c2csc(NC(C)c3nc4cc(Cl)c(Cl)cc4n3CCCO)n2)cc1 (stereo unspecified)	none (no result: Pol beta inh)
Cc1ccc(N(C)S(=O)(=O)c2ccc3[nH]c(=O)ccc3c2)cc1	none (no result: WRN helicase inh, PI5P4K alpha inh)
NC(=O)c1c(NC(=O)CN2C(=O)NC(Cc3ccccc3)C2=O)sc2c1CCC2 (stereo unspecified)	POLI inh 44.7µM, Pol kappa inh inconclusive, Pol beta inh inconclusive, Pol eta inh inconclusive, PI5P4K alpha inh inconclusive
COc1ccccc1N(/N=C1\Sc2ccccc2C1=O)C(C)=O	POLI inh inconclusive, Pol eta inh 89µM
Cc1ncc(COP(=O)(O)O)c(C=O)c1O	none (no result: POLI inh, WRN helicase inh, Pol beta inh, Pol eta inh, PI5P4K alpha inh)
N#Cc1c(C#N)c(SSc2c(C#N)c(C#N)c(N)n2-c2ccccc2)n(-c2ccccc2)c1N	PI5P4K alpha inh -81 (no result: Pol beta inh)
CCCCC(=O)NC1(C(F)(F)F)NC(=O)N(C)C1=O (stereo unspecified)	Pol eta inh inconclusive
COc1ccc(OC)c(CN2C(=O)CSCC2(C)C(=O)NCc2ccccc2)c1 (stereo unspecified)	none (no result: POLI inh, Pol kappa inh, Pol beta inh, Pol eta inh)
Cc1ccc(NC(=O)/C=C/c2ccccc2)c(Br)c1	none (no result: WRN helicase inh, PI5P4K alpha inh)
Cc1ccnn1CCC(=O)N1CCCC(CCC(=O)N2CCN(c3ccccn3)CC2)C1 (stereo unspecified)	none
O=C(NCCO)C(O)C(O)C(=O)NCCO (stereo unspecified)	none
Cc1cc2nc(-c3ccc(SCC(=O)N4CCN(C(=O)c5ccco5)CC4)nc3)[nH]c2cc1C	POLI inh inconclusive, WRN helicase inh inconclusive, Pol kappa inh inconclusive, Pol beta inh 35.5µM, Pol eta inh 79.4µM (no result: PI5P4K alpha inh)
Cc1ccc(-c2c3c(=O)n(C)c(=O)n(C)c3c3c(C(F)(F)F)nc4ccccc4n23)cc1	none (no result: WRN helicase inh, PI5P4K alpha inh)
O=[N+]([O-])c1cccc(-c2nc3ccc([N+](=O)[O-])cc3[nH]2)c1	Pol eta inh inconclusive, PI5P4K alpha inh inconclusive
Cc1ccc(C)c(NC(=O)CN(C)C(=O)c2cccc(N3C(=O)CCC3=O)c2)c1	none (no result: Pol beta inh)
CCCC1Nc2ccc(C(=O)O)cc2C2C=CCC12 (stereo unspecified)	POLI inh 18µM, WRN helicase inh inconclusive, Pol kappa inh 35µM, Pol beta inh 35µM, Pol eta inh 8.9µM
CCC(CC)C(=O)Nc1nnc(SCc2cc(=O)c3ccccc3[nH]2)s1	POLI inh inconclusive (no result: WRN helicase inh, PI5P4K alpha inh)
NS(=O)(=O)c1ccc(N/N=C/c2ccccc2C(=O)O)c([N+](=O)[O-])c1	none
CC(=O)c1cccc(NC(=O)Cn2c(=O)oc3cc(S(=O)(=O)N4CCCC4)ccc32)c1	POLI inh inconclusive, Pol beta inh 32µM!
Cc1ccn2c(=O)nc(SCC(=O)Nc3cccc4ccccc34)nc2c1	POLI inh inconclusive, Pol eta inh 79µM (no result: Pol beta inh)
COc1cc(/C=N/NS(=O)(=O)c2ccc(C)c([N+](=O)[O-])c2)cc([N+](=O)[O-])c1O	PI5P4K alpha inh inconclusive
CN(C)c1ccc(C(=O)/C=C/c2ccc(Br)cc2)cc1	none
CCNC(=O)c1ccccc1SCc1ccccc1	none
Nc1c(/C=C2\C=Nc3ccccc32)c(=O)nc2sc(CC(=O)N3CCOCC3)nn12	PI5P4K alpha inh -53
C[n+]1ccc(C(c2c[nH]c3ccccc23)c2cc[n+](C)c3ccccc23)c2ccccc21	POLI inh 89µM, Pol kappa inh 79µM (no result: WRN helicase inh, Pol beta inh, Pol eta inh, PI5P4K alpha inh)
COc1ccc2c(c1)C=C([C@@H]1C[C@H]3CN(c4ccccc4)C(=O)[C@]34CCCN14)CO2	none
O=C1CC(/C=C/c2ccco2)=Nc2ccccc2N1	POLI inh inconclusive, Pol beta inh inconclusive, PI5P4K alpha inh -73
Cc1ccc(C)c(S(=O)(=O)N2CCCCC2CCNC(=O)C(=O)NCc2ccccc2)c1 (stereo unspecified)	none (no result: Pol beta inh)
CCOC(=O)C1=C(C)N=c2s/c(=C\c3ccc(OCC(=O)O)cc3)c(=O)n2C1c1ccccc1 (stereo unspecified)	WRN helicase inh inconclusive, Pol eta inh inconclusive, PI5P4K alpha inh inconclusive
O=Cc1coc2c(ccc3ccccc32)c1=O	Pol beta inh 79.4µM (no result: POLI inh, WRN helicase inh, Pol kappa inh, Pol eta inh, PI5P4K alpha inh)
O=C1C(Nc2ccccc2)=C/C(=N/S(=O)(=O)c2cccs2)c2ccccc21	POLI inh inconclusive, Pol eta inh inconclusive
CCc1c(C)[nH]c2ccc(OC)cc2c1=S	none
CNS(=O)(=O)c1cc(-c2nn3c(C)nnc3c3ccccc23)ccc1C	none (no result: WRN helicase inh, PI5P4K alpha inh)
